# Measured values published in PubChem BioAssay (Tox21).
# Results filed as inconclusive are left out. Unmarked numbers belong to inactive results. Calls follow the shape of the dose curve; as a rule, active = well fitted inhibition curve with a large enough effect in the repeat runs; inconclusive = weak or mixed curves; inactive = flat fitted curve, though single readings scatter.
# Test: qHTS assay to identify small molecule HDAC inhibitors (AID 1259364); also: top concentration of the series differs between compounds; nearly all actives have a fitted effect of over 45% in size
# Conditions: HCT-116 HDAC-Glo I/II luminescence, 2 h; series mostly up to 92.4 µM; activity change, negative = inhibition: at the top concentration
# Outline: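 Cells (HCT-116, wild type) are seeded at 1,500 per well, incubated overnight, treated with compound in DMSO for 2 hr, then developed with HDAC-Glo I/II reagent for 30 min at room temperature.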
# % is scaled to controls: 0 for no effect and ±100 for the full control effect.
row,SMILES,"activity change, negative = inhibition"
1,COc1ccc([C@@H]2Sc3ccccc3NC(=O)[C@@H]2O)cc1,2.86% [at 42.5 µM]
2,CN1CCCN=C1/C=C/c1cccs1,0.483% [at 42.5 µM]
3,O=C(NCCCN1CCOCC1)c1ccc(Cl)cc1,14.1% [at 42.5 µM]
4,CCCCCC=CCC=CCCCCCCCC(=O)OCC,-6.65% [at 42.5 µM]
5,CC(=O)CC(c1ccc([N+](=O)[O-])cc1)c1c(O)c2ccccc2oc1=O (stereo not drawn),5.99% [at 42.5 µM]
6,CCc1nn(CCCN2CCN(c3cccc(Cl)c3)CC2)c(=O)n1CCOc1ccccc1,4.52% [at 42.5 µM]
7,c1cnc2c(n1)CCCC2,0.201%
8,CC1CN(c2cc3c(cc2F)c(=O)c(C(=O)O)cn3-c2ccc(F)cc2F)CCN1 (stereo not drawn),-3.12% [at 8.39 µM]
9,CCOC(=O)C(C)Oc1ccc(Oc2nc3ccc(Cl)cc3o2)cc1 (stereo not drawn),-22.1%
10,C=CC(=C)CCCC(C)(C)OC(C)=O,-0.0808%
11,Nc1c(I)cc(I)c(C(=O)N(CCC(=O)O)c2ccccc2)c1I,9.12% [at 42.5 µM]
12,O=C(O)C(Cc1cc(I)c(O)c(I)c1)c1ccccc1 (stereo not drawn),-4.23% [at 42.5 µM]
13,COC(=O)c1cc(Cl)ccc1NS(=O)(=O)C(F)(F)F,-8.53% [at 42.5 µM]
14,O=C1OCCN1/N=C/c1ccc([N+](=O)[O-])o1,0.921% [at 42.5 µM]
15,NCC1CCCC(CN)C1 (stereo not drawn),1.92%
16,CCC1(C)CC(=O)NC1=O (stereo not drawn),-1.5% [at 42.5 µM]
17,N#C[C@@H]1C[C@@H]2C[C@@H]2N1C(=O)[C@@H](N)C12CC3CC(CC(O)(C3)C1)C2,-1.94% [at 42.5 µM]
18,CC1(C)O[C@@H]2C[C@H]3[C@@H]4CCC5=CC(=O)C=C[C@]5(C)[C@H]4[C@@H](O)C[C@]3(C)[C@]2(C(=O)CO)O1,9.29% [at 42.5 µM]
